# Laboratory results: PubChem BioAssay AID376 (PDSP, 2006)
# Among all 2,000 compounds or so, about 250 (12%) were called active. The sample as a whole holds a higher share of actives than the screen did. Unmarked numbers belong to inactive results. No stated cut-off is given here; in the data, active means hERG blockade below about -20% or above about 20%; inactive means in between.
# Molecular target: Voltage-gated inwardly rectifying potassium channel KCNH2 (Homo sapiens) (UniProt Q12809)
# Test: modulators of KCNH2 ion channel function, cellular (AID 376);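 further: 0% = buffer alone and 100% = reference blocker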
# Details: hERG-expressing cells, channel activity single-concentration screen; concentration not given here
# Sequence of Voltage-gated inwardly rectifying potassium channel KCNH2 (Homo sapiens) (Q12809 whole entry, looked up): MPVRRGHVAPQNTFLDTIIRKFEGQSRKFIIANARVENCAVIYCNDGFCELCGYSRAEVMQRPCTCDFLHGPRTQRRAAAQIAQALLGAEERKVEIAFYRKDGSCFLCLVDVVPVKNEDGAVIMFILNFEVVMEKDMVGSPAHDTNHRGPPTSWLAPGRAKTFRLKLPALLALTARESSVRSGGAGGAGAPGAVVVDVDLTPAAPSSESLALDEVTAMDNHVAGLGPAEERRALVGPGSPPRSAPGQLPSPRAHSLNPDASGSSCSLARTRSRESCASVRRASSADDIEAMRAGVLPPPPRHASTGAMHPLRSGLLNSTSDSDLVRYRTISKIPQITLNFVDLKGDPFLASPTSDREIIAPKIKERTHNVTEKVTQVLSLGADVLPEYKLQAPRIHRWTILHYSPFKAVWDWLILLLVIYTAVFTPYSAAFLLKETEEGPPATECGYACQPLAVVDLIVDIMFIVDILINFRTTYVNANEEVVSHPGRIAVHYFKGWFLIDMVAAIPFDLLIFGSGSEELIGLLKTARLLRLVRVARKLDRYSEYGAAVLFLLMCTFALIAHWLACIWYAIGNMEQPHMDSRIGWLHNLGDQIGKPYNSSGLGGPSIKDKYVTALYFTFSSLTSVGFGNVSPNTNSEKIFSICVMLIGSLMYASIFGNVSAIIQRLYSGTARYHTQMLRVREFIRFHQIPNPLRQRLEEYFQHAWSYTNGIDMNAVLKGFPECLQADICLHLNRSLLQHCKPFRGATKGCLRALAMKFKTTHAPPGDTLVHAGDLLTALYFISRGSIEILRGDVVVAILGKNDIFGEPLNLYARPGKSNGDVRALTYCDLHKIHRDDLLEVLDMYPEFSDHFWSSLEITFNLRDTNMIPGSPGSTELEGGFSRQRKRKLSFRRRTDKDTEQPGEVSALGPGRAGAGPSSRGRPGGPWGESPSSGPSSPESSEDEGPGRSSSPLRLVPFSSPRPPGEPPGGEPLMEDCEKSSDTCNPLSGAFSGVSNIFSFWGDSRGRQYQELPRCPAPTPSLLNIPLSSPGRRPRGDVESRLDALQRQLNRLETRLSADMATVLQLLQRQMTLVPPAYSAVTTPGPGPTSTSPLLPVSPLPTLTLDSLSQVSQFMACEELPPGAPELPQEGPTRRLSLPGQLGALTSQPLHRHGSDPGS
row,SMILES,hERG blockade
1,CN(C)CCCN1c2ccc(O)cc2Sc2ccc(Cl)cc21,62.7% (active)
2,Cc1cc2c(=O)[nH]c(N)nc2nc1C,-6.54%
3,CC(=O)Nc1ccc(Cc2ccc3[nH]c(=O)cc(C)c3c2)cc1,0.318%
4,Oc1cccc2ccc(SSc3ccc4cccc(O)c4n3)nc12,0.631%
5,Cc1ccc(S(=O)(=O)N=Nc2c(O)[nH]c3cc(O)c(C(=O)O)cc23)cc1,-2.22%
6,O=C(O)CCc1nc(-c2ccccc2)c(-c2ccccc2)o1,1.96%
7,Clc1ccc(CSCc2ccc(Cl)cc2Cl)c(Cl)c1,5.81%
8,OCCCN=C1CCCCC1,13.3%
9,CC(=O)Nc1ccccc1C=C1c2ccccc2-c2ccccc21,-13.9%
10,c1ccc2c[n+](CCCC[n+]3ccc4ccccc4c3)ccc2c1,22% (active)
11,O=C(Nc1cccc(Cl)c1)Nn1cnnc1,10.3%
12,O=c1oc2ccccc2c(O)c1C=Nc1nc(-c2ccc(O)c(O)c2)cs1,-3.45%
13,CC(=N[O-])C(C)=N[O-].CC(=N[O-])C(C)=N[O-].C[CH-]C(C)O.[Co].c1ccncc1,-3.56%
14,CC1=NN(c2ccccc2)C(=O)C1N=Nc1ccc(S(N)(=O)=O)cc1 (stereo not given),14.6%
15,O=C1C(=O)c2ccccc2C(O)=C1C(C1=C(O)c2ccccc2C(=O)C1=O)c1ccc(Cl)cc1,17.5%
16,O=C(O)CCNCC(=O)O,2.22%
17,CC12CCC(O)CC1=CCC1C2CCC2(C)C1CCC2N(CCO)CCO (stereo not given),-0.272%
18,CN1CCCC1c1cccnc1.O=C(O)c1ccccc1O.O=C([OH2+])c1ccccc1O.O=C([OH2+])c1ccccc1O.[Mn+2] (stereo not given),13.4%
19,CCC12CCCN3CCc4c(n(c5ccccc45)C(=O)C1)C32 (stereo not given),37.7% (active)
20,NCCSCCc1ccccc1,-4.22%
21,Clc1ccc(Cl)c(Nc2ccnc(SCc3ccccc3)n2)c1,-4.72%
22,COC(NC(N)=O)C(=O)O (stereo not given),6.05%

row,SMILES,hERG blockade
1,C[N+](C)(C)c1ncnc2c1ncn2C1CC(O)C(CO)O1 (stereo not given),-5.95%
2,Nc1nc(N)c2nn(-c3ccc(C(=O)O)cc3)nc2n1,14.6%
3,O=C(O)CCSc1ncnc2nc[nH]c12,2.65%
4,CN(C)CCCn1c2c3ccccc3ccc2c2oc(=O)c3ccccc3c21,122% (active)
5,CCCC1c2c(ccc3ccccc23)Oc2ccc3ccccc3c21,16.8%
6,N=C(N)SCCSC(=N)N,9.63%
7,O=S1(=O)CCN(c2ccccc2CC(c2c[nH]c3ccccc23)c2c[nH]c3ccccc23)CC1,32.2% (active)
8,CC1CCC2(C(=O)O)CCC3(C)C(=CCC4C5(C)CC(O)C(O)C(C)(CO)C5C(O)CC43C)C2C1C (stereo not given),17.2%
9,O=C(O)CCCCn1ccc(=O)[nH]c1=O,-28% (active)
10,CN(C)CC1CCCC(CN(C)C)C1=O (stereo not given),-6%
11,OCC1OC(n2cnc3c(C=C(O)c4ccccc4)ncnc32)C(O)C1O (stereo not given),9.21%
12,Cn1c(=O)c2[nH]c(CCCCc3nc4c([nH]3)c(=O)n(C)c(=S)n4C)nc2n(C)c1=S,-1.88%
13,CN(Cc1cc(C(C)(C)C)cc(Br)c1O)Cc1cc(C(C)(C)C)cc(Br)c1O,5.11%
14,O=C(NC1(C(=O)O)CC1c1ccccc1)c1ccccc1 (stereo not given),6.62%
15,OCCn1cnc2c(SCc3ccccc3)ncnc21,-7.5%
16,CCCn1cnc2c(SCC(=O)O)nc(N)nc21,4.79%
17,c1ccc2c[n+](Cc3ccnc4ccccc34)ccc2c1,16.2%
18,Cc1onc(-c2c(F)cccc2Cl)c1C(=O)NC1C(=O)N2C1SC(C)(C)C2C(=O)O (stereo not given),8.23%
19,O=C(O)CCC1(C(=O)O)CCC(=O)c2ccccc21 (stereo not given),6.22%
20,c1ccc(-c2ccc(-c3ccc(C4=NCCN4)cc3)o2)cc1,134% (active)
21,N=C(N)SCc1ccc(Cl)cc1Cl (tested in a mixture with another compound),30.7% (active)
22,Cc1cc(N)c2cc(OCCOc3ccc4nc(C)cc(N)c4c3)ccc2n1,38.9% (active)

row,SMILES,hERG blockade
1,O=C(CCN1CCOCC1)Nc1ccc(F)cc1F,4.1%
2,CC(CCC(=O)O)C1CCC2(C)C3C(=O)CC4C(C)(C)C(O)CCC4(C)C3C(=O)CC12C (stereo not given),2.84%
3,CN1CCN(CCCN2c3ccccc3Sc3ccc(C(F)(F)F)cc32)CC1,29.9% (active)
4,CCN(Cc1cc(Cl)cc(C)c1O)Cc1c(O)ccc2ccccc12,13%
5,CC(=O)C(C(c1ccccc1)N1CCOCC1)N1CCOCC1 (stereo not given),-3.85%
6,COc1ccc2nccc(SCC(=O)O)c2c1,-9.78%
7,O=C(O)c1c[nH]c2cc(OCc3ccccc3)ccc2c1=O,6.26%
8,CC12CCC(=O)C=C1CCC1C2CCC2(C)C(C(=O)COS(=O)(=O)c3ccc(Br)cc3)CCC12 (stereo not given),17%
9,C[N+](C)(C)c1cc2c(nn1)Nc1ccccc1S2,43.5% (active)
10,Cc1ccc(NC(c2ccccc2)c2ccc3cccnc3c2O)cc1 (stereo not given),-7.23%
11,Nc1cccc2nsnc12,-4.23%
12,[N-]=[N+]=Nc1ccccc1-c1ccccc1[N+](=O)[O-],-19.7%
13,CC(CCc1nc2ccccc2s1)(c1ccc(O)cc1)c1ccc(O)cc1,24% (active)
14,O=C(O)c1cc(-c2ccc(-c3ccccc3)cc2)nc2cc3ccccc3cc12,12.2%
15,NC(N)=NN=Cc1ccc(C2CCNCC2)cc1,6.62%
16,O=c1[nH]c(=S)[nH]c(-c2ccccc2)c1Cc1c(O)ccc2ccccc12,-0.358%
17,O=[N+]([O-])c1ccc2ncccc2c1CCc1c([N+](=O)[O-])ccc2ncccc12,2.28%
18,CC(C)(C)c1ccc(CN2CCN(C(c3ccccc3)c3ccc(Cl)cc3)CC2)cc1 (stereo not given),23.1% (active)
19,c1ccc(SC(Sc2ccccc2)c2ccc3c(c2)OCO3)cc1,15.6%
20,O=C(O)c1cccc(S(=O)(=O)NCCO)c1,-15.6%
21,CC1CCN(CC(=O)N2c3ccccc3Sc3cc4ccccc4cc32)CC1,14%
